Test results as given in PubChem BioAssay (NCI).
About 83,000 compounds went through this panel and 20% of them were active in at least one assay; those are over-represented in the sample as a whole.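 How to read the values: 0–100, growth inhibition (40 = 60% inhibited); 0, no net growth; -100 to 0, cell death (-40 = 40% of starting cells died; -100 = all dead).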 A number with no mark means an inactive call. Calls of active or inactive are those of the source. The calls were made as follows: active = growth percent below 10; inactive = the rest.

Experiments:
Experiment in all cases: NCI-60 one-dose screen, 48 h (100 = growth as untreated, 0 = no growth, -100 = all killed)
Settings in all cases: 10 µM unless noted
[1] = system: SK-MEL-2 melanoma
[2] = system: EKVX NSCLC
[3] = system: SN12C renal
[4] = system: UO-31 renal
[5] = system: TK-10 renal
[6] = system: ACHN renal
[7] = system: CAKI-1 renal
[8] = system: A498 renal
[9] = system: CCRF-CEM leukemia
[10] = system: MOLT-4 leukemia

Compound | growth [1] | growth [2] | growth [3] | growth [4] | growth [5] | growth [6] | growth [7] | growth [8] | growth [9] | growth [10]
COc1cc(-c2nccc3[nH]c(-c4cccc5[nH]ccc45)nc23)cc(OC)c1OC | 35.8% | 46.3% | 40.9% | 34% | 34.7% | 17% | 31.4% | -6.89% (active) | 11.7% | 19.9%
N#Cc1c(-c2ccccc2)nc2c(c(-c3ccc(Cl)cc3)nn2-c2ccccc2)c1-c1ccc([N+](=O)[O-])cc1 | 104% | 103% | 105% | 81.2% | 121% | 97.5% | 79% | 99.7% | 90.6% | 97.1%
C/C=C1/CN(CCCCC)CC[C@H]1C(=O)c1cc2ccccc2[nH]1 | 118% | 94.1% | 86.1% | 50.7% | 120% | 96.1% | 87.6% | 88.9% | 96.8% | 86.1%
CCOC(=O)C#Cc1c(C(=O)OCC)nnn1[C@@H]1O[C@H](COC)[C@@H](OC)[C@H]1OC | 92% | 107% | 82.5% | 29.2% | 11.1% | -35.3% (active) | -91.2% (active) | 99.1% | 27.7% | 58.6%
O=CN1N=C(c2cccc(Nc3ccnc4cc(Cl)ccc34)c2)CC1c1ccc(Cl)cc1 (stereo not given) | 9.56% (active) | 49.1% | 34.1% | 22.7% | 45% | 45.5% | 18.8% | 11.4% | 12.2% | 13.7%
CC1(C)CC[C@]23CC[C@]4(C)[C@H](CC[C@@H]5[C@@]6(C)C/C(=C/O)C(=O)C(C)(C)[C@@H]6CC[C@]54C)[C@H]2[C@H]1OC3 | 108% | 98.4% | 99.2% | 85% | 113% | 110% | 91.1% | 105% | 99.5% | 97.7%
Cc1nc(N/N=C/c2cn(-c3ccccc3)nc2-c2cc3ccccc3oc2=O)sc1N=Nc1ccccc1 | 93.7% | 102% | 97.6% | 70.7% | 106% | 98% | 69.7% | 77% | 94.3% | 85.1%
CCCC(O)Cn1ncc(C(=O)OCC)c1NC(=O)NCc1cccc(C(F)(F)F)c1 (stereo not given) | 73.4% | 90.5% | 93.7% | 65% | 90.4% | 97.7% | 83.8% | 99% | 5.39% (active) | 62%
COc1ccc(C(c2cc(OC)c(OC)c(OC)c2)N2CCCCC2)cc1 (stereo not given) | 22% | 59.1% | 54.3% | 48.8% | 57.6% | 50.9% | 29.2% | 7.32% (active) | 29.9% | 31.5%
CC(=O)c1ccc(-n2cc(CN3CCN(c4cc5c(cc4F)c(=O)c(C(=O)O)cn5C4CC4)CC3)nn2)cc1 | 96.4% | 88.5% | 103% | 63.1% | 103% | 96.7% | 87.8% | 76.7% | 111% | 102%
CN1c2ccccc2S(=O)(=O)n2c(SCC(=O)Nc3nc4ccc(F)cc4s3)nnc21 | 52.6% | 102% | 104% | -65.7% (active) | 130% | 96.1% | 97.3% | 119% | 31.1% | 81.9%
O=C(O)c1cn(C2CC2)c2cc(N3CCN(C(=O)N4CCOCC4)CC3)c(F)cc2c1=O | 103% | 101% | 101% | 79.6% | 93.2% | 100% | 96.5% | 117% | 108% | 117%
O=c1cc(-c2ccccc2)nc(SCc2nc3cc(Cl)c(Cl)cc3[nH]2)[nH]1 | 91.3% | 102% | 105% | 81.7% | 104% | 97.3% | 93.3% | 93.7% | 124% | 95.5%
